Source: PubChem BioAssay (Tox21)
A number with no mark means an inactive call. Active and inactive are the calls of the source. Calls follow the shape of the full dose curve.

Assay: G protein-coupled receptor (GPCR) small molecule agonists, calcium flux assay: HEK293 wild type cell line counter screen (AID 1920065)
Conditions: HEK293 WT calcium flux, fluorescence, agonist mode; series mostly up to 57.6 µM
How it was run: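 Cells were plated and cultured 18 h at 37 C/5% CO2, then loaded with calcium dye for 1 h at 37 C. Compounds in DMSO were pin-transferred in agonist mode, and fluorescence (Ex/Em 480/540) was read kinetically for 3 min at 1 s intervals.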
% is scaled to controls: 0 for no effect and ±100 for the full control effect.

Compound: OCCNCc1ccccc1
- outcome: inactive

Compound: CCN(CC)c1ccc2c(-c3ccc(S(=O)(=O)O)cc3S(=O)(=O)[O-])c3ccc(=[N+](CC)CC)cc-3oc2c1
- outcome: inactive

Compound: CC1OC(=O)C(C)OC1=O (configuration not stated)
- outcome: inactive

Compound: CC(C)[N+](C)(C)CC(O)COc1cccc2ccccc12 (configuration not stated)
- outcome: inactive

Compound: CCCN(CCC)C(=O)C(CCC(=O)O)NC(=O)c1ccccc1 (configuration not stated)
- outcome: inactive

Compound: O=CCCc1ccccc1
- outcome: inactive

Compound: CCc1cc(Cl)c(OC)c(C(=O)NC[C@@H]2CCCN2CC)c1O
- outcome: inactive

Compound: O=C(Nc1ccccc1)c1cc([N+](=O)[O-])ccc1Cl
- outcome: inactive

Compound: CC(C)Cn1cnc2c(N)nc3ccccc3c21
- activation: -0.0034% [at 11.8 µM]

Compound: CCCCNc1ccc(C(=O)OCCN(C)C)cc1
- outcome: inactive

Compound: C=CCSSCCC
- outcome: inactive

Compound: CCCCOCCOC(=O)CCCCCCCCC(=O)OCCOCCCC
- outcome: inactive

Compound: Nc1ccc(S(=O)(=O)O)cc1
- outcome: inactive

Compound: O=C(OCC(COC(=O)c1ccccc1)(COC(=O)c1ccccc1)COC(=O)c1ccccc1)c1ccccc1
- outcome: inactive

Compound: C=COC(=O)C(C)(CC)CCC(C)C (configuration not stated)
- outcome: inactive

Compound: C=CC(=O)OCC(O)COc1ccccc1 (configuration not stated)
- outcome: inactive

Compound: CCOc1ccccc1N
- outcome: inactive

Compound: Cc1ccc(C)c(N)c1
- outcome: inactive

Compound: CCC(C(=O)O)c1ccc(N2Cc3ccccc3C2=O)cc1 (configuration not stated)
- outcome: inactive

Compound: Nc1cccc2c(=O)[nH][nH]c(=O)c12
- outcome: inactive

Compound: CO[Si](OC)(OC)OC
- outcome: inactive

Compound: COC(=O)NN
- outcome: inactive

Compound: CCOC(=O)C1=NN(c2ccc(Cl)cc2Cl)C(C)(C(=O)OCC)C1 (configuration not stated)
- outcome: inactive

Compound: Cc1c[nH]c2ccccc12
- outcome: inactive

Compound: NCC1CCC(C(=O)Oc2ccc(CCC(=O)O)cc2)CC1 (configuration not stated)
- outcome: inactive

Compound: CCC(=O)c1cccc(Cl)c1
- outcome: inactive

Compound: CC(C)C(O)C(C)(C)CO (configuration not stated)
- outcome: inactive
